TDP1 inh: blocks human tyrosyl-DNA phosphodiesterase 1 | recombinant TDP1, AlphaScreen DNA substrate cleavage | Potency, µM (highest dose often 130 µM), for the others: at the top dose activity change, negative = inhibition, hits mostly inhibitors | 350,000 compounds, 0.28% hits | AID 485290; note: potency is the fitted concentration of half-maximal effect; % is set by controls: 0 for no effect and ±100 for the full control effect; nearly all actives have a fitted effect of over 40% in size
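Tdp1 1 nM final; 15 min RT w/ cpd; substrate 15 nM, 5 min; beads 10 ug/ml, 10 min; AlphaScreen read. Neg ctrl: no enzyme.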
CtBP-E1A blk: inhibitors of CtBP/E1A interaction; AlphaScreen GST-E1A/His-CtBP binding, 1536-well; active compounds read low; activity change, % (concentration not given with the values); 340,000 compounds, 0.49% hits; AID 651724; in the data active = activity change below about -65%; inconclusive = mostly about -30% to -63%; note: % is set by controls: 0 for no effect and ±100 for the full control effect
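GST-E1A and His-tagged CtBP (125 nM each as 5X stock) were preincubated with pin-transferred compound for 2 h at 37 °C in the dark, then glutathione donor and nickel acceptor beads were added for 1 h before AlphaScreen reading.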
Six1-Eya2 blk: inhibitors of human Six1/Eya2 interaction; AlphaScreen GST-Six1/His-Eya2 binding, biochemical; active compounds read low; activity change, % (test concentration not listed); 360,000 compounds, 0.56% hits; in the data active = activity change below about -65%; inconclusive = mostly about -30% to -63%; note: % is set by controls: 0 for no effect and ±100 for the full control effect
Target sequence (O00167 whole entry, looked up): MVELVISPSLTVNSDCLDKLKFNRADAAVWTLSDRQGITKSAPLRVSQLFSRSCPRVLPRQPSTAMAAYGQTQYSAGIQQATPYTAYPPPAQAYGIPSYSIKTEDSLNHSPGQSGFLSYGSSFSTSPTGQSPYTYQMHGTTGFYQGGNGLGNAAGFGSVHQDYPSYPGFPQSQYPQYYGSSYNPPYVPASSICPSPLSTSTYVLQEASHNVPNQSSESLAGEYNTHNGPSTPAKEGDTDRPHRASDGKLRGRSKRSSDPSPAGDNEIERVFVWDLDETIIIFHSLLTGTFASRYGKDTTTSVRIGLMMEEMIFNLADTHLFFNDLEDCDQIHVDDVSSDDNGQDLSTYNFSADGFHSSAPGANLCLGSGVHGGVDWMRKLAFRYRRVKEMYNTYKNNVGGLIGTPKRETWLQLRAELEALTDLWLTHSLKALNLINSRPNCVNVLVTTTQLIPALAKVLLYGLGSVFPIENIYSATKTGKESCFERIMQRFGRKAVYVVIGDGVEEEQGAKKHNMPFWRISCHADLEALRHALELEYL
Target sequence (Q15475 whole entry, looked up): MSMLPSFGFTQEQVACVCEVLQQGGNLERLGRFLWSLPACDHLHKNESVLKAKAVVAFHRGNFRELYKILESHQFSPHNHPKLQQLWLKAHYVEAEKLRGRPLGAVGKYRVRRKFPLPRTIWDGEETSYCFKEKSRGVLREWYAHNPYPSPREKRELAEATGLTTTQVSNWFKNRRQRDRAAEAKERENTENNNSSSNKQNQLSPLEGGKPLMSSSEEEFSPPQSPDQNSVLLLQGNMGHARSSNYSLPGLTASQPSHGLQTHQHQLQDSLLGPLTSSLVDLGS
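Six1/Eya2 binding was read as AlphaScreen signal after compounds were pinned into GST-Six1 plus His-tagged Eya2 (5X stock 250/500 nM) in pH 8.0 Tris/NaCl/TCEP buffer, beads added, then incubated 1 h, 37 C, dark.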
JMJD2A Tudor: JMJD2A Tudor domain (human) inhibition | O75164 | AlphaScreen JMJD2A-Tudor / H3K4me3 peptide binding | Potency, µM (series often up to 114 µM), inactives show at the highest dose activity change, negative = inhibition, hits mostly inhibitors | 390,000 compounds, 4.4% hits | AID 504339; note: potency is the fitted concentration of half-maximal effect; % is set by controls: 0 for no effect and ±100 for the full control effect; nearly all actives have a fitted effect of over 50% in size
HP1b binding inh: HP1-beta chromodomain-methylated histone interaction inhibition; P83916; AlphaScreen HP1-beta / biotin-H3K9me3 peptide binding; Potency, µM (doses to about 114 µM), inactives show top-dose activity change, negative = inhibition, usual class: inhibitors; 390,000 compounds, 0.56% hits; AID 540317; note: potency is the fitted concentration of half-maximal effect; nearly all actives have a fitted effect of over 70% in size
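AlphaScreen: HP1-beta (50 nM) preformed 30 min with biotin-H3(1-18)K9me3 peptide (50 nM) in PBS pH 7.4, 0.01% Tween-20. Compound added for 30 min at RT, then streptavidin donor/nickel chelate acceptor beads (10 ug/mL) for 30 min.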
BAZ2B block: blocks human BAZ2B | Potency, µM (top dose mostly 114 µM), for the others: at the top dose activity change, negative = inhibition, actives largely listed as inhibitors | AID 504333 | Q9UIF8 | 360,000 compounds, 4.4% hits | AlphaScreen BAZ2B-H3K14Ac peptide displacement; note: potency is the fitted concentration of half-maximal effect; % is set by controls: 0 for no effect and ±100 for the full control effect; nearly all actives have a fitted effect of over 60% in size
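Complex of BAZ2B and biotin-H3K14Ac (50 nM apiece) forms over 30 min at RT, then faces library compounds up to 110 uM for another 30 min; AlphaScreen beads added, 20 min dark incubation, luminescence read.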
Numbers without * were called inactive; ? = inconclusive; nt = no result shown; [ ] = remark or other dose. An excerpt weighted towards active compounds, which were near 5.3% of everything screened. Unless noted, calls come from the whole dose curve; as a rule, active = well fitted inhibition curve with a large enough effect; inconclusive = small, poorly fitted or top-dose-only effect; inactive = no such curve, though single readings can be large or run the other way.

SMILES	TDP1 inh	CtBP-E1A blk	Six1-Eya2 blk	JMJD2A Tudor	HP1b binding inh	BAZ2B block
O=C(/C=C/c1ccc(Br)o1)OCc1nc2ccsc2c(=O)[nH]1	nt	2	?	40µM*	-66%	40µM*
Cc1cc(OC(C)C(=O)NCCCN2CCOCC2)c2c(C)cc(=O)oc2c1 (stereo unspecified)	0%	nt	2	-6%	79µM*	0%
CCOC(=O)c1c(C)[nH]c(C)c1S(=O)(=O)N(C)CC(=O)NCc1ccc(Cl)cc1	4%	nt	nt	-29%	51%	21%
Cc1cc(C)cc(NC(=O)N2CCN(C)c3ncccc32)c1	6%	nt	nt	-19%	14%	-24%
O=[N+]([O-])c1cc(Cc2ccccc2)cc(C=Nc2ccc(N3CCOCC3)cc2)c1O	11%	0	-15	56µM*	?	40µM*
C=CCn1c(CNS(=O)(=O)c2ccc(Cl)cc2)n[nH]c1=S	2%	-1	2	28µM*	28%	-13%
C=CCc1cccc(/C=N/NC(=O)CNc2ccccc2)c1O	8%	-2	-3	-8%	38%	-4%
Cc1ccc(C(=O)Nc2ncn[nH]2)cc1	4%	0	-13	?	49%	50µM*
CC(C)(C)C1CCC(=NNC(=O)C(=O)NC2CCCCC2)CC1 (stereo unspecified)	-1%	27	-11	79µM*	15%	-34%
CCC(=O)N1c2ccccc2CC1C(=O)NCCc1ccc(OC)cc1OC (stereo unspecified)	-4%	nt	nt	-7%	26%	-17%
Nc1ccccc1Sc1nc2ccccc2[nH]1	8%	3	-19	28µM*	?	40µM*
O=[S+]([O-])(c1cc2ccccc2o1)N1CCN([S+](=O)([O-])c2c(F)cccc2F)CC1	nt	nt	nt	-10%	nt	nt
CC1=NN(c2ccccc2)C(=O)/C1=C/c1ccc(-c2ccc(C)c(C(=O)O)c2)o1	nt	3	-3	40µM*	?	nt
Cc1nc2ccc(NC(=O)N3CCOCC3)cc2nc1C	-8%	-4	-3	-23%	14%	-11%
Nc1ccccc1Sc1ccccc1[N+](=O)[O-]	1%	-2	-15	?	-23%	?
CC(C)=CCC/C(C)=C/CO/N=C1/[C@H]2O[C@@H]2[C@@H](O)[C@H]2[C@H]1CCn1c(=O)n(Cc3cc4c(cc3Cl)OCO4)c(=O)n12	8%[21 µM]	nt	nt	nt	nt	nt
COc1cc(/C=C2\SC(=O)N(CC(=O)Nc3ccc(C)cc3)C2=O)cc(Cl)c1OCC(=O)O	nt	-15	?	11µM*	14µM*	14µM*
O=C(CSc1nnc(Nc2ccccc2F)s1)NC(=O)CN1CCCC1=O	14µM*	nt	-11	?	-28%	?
CCOc1cc(N)c(Cl)cc1C(=O)NCC1CN(Cc2ccc(F)cc2)CCO1 (stereo unspecified)	7%	-9	-15	50µM*	10%	nt
CCn1c(C(=O)N2CCC(C(=O)N3CCN(c4ccc(OC)cc4)CC3)CC2)cc2sccc21	6%	nt	nt	?	-21%	?
CN(C)C(=O)c1cn(-c2ccccc2)nc1-c1cc2ccccc2o1	-3%	-2	0	-10%	13%	-15%
Cc1nnc(NC(=O)c2ccc(S(=O)(=O)N3CCc4ccccc4C3)cc2)o1	11%	-30	-10	-30%	39%	79µM*
COc1ccc(/C=C/C(=O)Oc2ccc(/C=N/NC(=O)c3ccccc3)cc2)cc1OC	0%	-75*	2	-15%	10%	0%
COc1cc(C(=O)N(Cc2ccc(N(C)C)cc2)CC2CCCO2)cc(OC)c1OC (stereo unspecified)	0%	nt	nt	-30%	5%	79µM*
O=C(COC(=O)COc1ccccc1)Nc1ncc([N+](=O)[O-])s1	-8%	6	-13	79µM*	-29%	-36%
SMILES	TDP1 inh	CtBP-E1A blk	Six1-Eya2 blk	JMJD2A Tudor	HP1b binding inh	BAZ2B block
COC(=O)Cc1[nH]n(-c2ccccc2)c(=O)c1C(C)=Nc1ccccc1	-5%	-18	18	-23%	0%	-30%
CN1C(=O)/C(=C/c2ccc(-c3ccccc3[N+](=O)[O-])o2)SC1=Nc1ccc(Cl)c(C(=O)O)c1	11%	-2	?	?	-39%	45µM*
CC(=O)Nc1c(C)nn(-c2ccccc2)c1N1CCC(C(=O)NCc2cccc(F)c2)CC1	8%	nt	nt	-16%	22%[57 µM]	8%
CCOc1ccc(OCC)c(NC(=O)c2cnc3c(-c4ccccc4)c(C)nn3c2C)c1	3%	nt	nt	-9%	19%	-15%
COc1ccc(NC(=O)CSc2nn3c(=O)c(C)nnc3s2)cc1	3%	-93*	-86*	?	57%	-11%
COc1ccc(Cl)cc1NC(=O)NCCc1c(C)nn(C)c1C	-1%	nt	nt	14%	31%	-2%
COc1cc(CCNc2ccc3nnc(-c4ccccc4)n3n2)cc(OC)c1OC	3%	-90*	-80*	-13%	41%	-22%
Cc1cccc(-c2nc3c4c(-c5ccccc5)c(-c5ccccc5)oc4ncn3n2)c1	nt	nt	nt	-14%	56%	-3%
N#CC1=C(N)SC(N)=C(C#N)C1c1ccc([N+](=O)[O-])cc1	8%	7	-8	56µM*	-37%	-37%
N#Cc1c(/N=C/C=C/c2ccccc2)sc2c1CCCC2	8%	-24	-29	45µM*	18µM*	22µM*
Cc1ccc2c(c1)C1C=CCC1C(C(=O)O)N2 (stereo unspecified)	nt	nt	nt	nt	nt	6.3µM*
COc1ccccc1N1CCN(C(=O)c2cc3c(=O)oc4ccc(C)cc4c3s2)CC1	1%	nt	nt	-12%	29%	-5%
COc1cccc(OC)c1C(=O)N1CCN(Cc2c[nH]c3ccccc23)CC1	nt	-1	1	nt	nt	nt
CC(C)[C@H]1COC(c2cccc([N+](=O)[O-])c2)=N1	6%[234 µM]	nt	nt	nt	nt	nt
COc1ccccc1Nc1nc(-c2c(C)[nH]c3ccccc23)cs1	13%	5	-12	50µM*	?	40µM*

Bioassay records: PubChem BioAssay, National Center for Advancing Translational Sciences (NCATS)
